Screens deposited in PubChem BioAssay by several laboratories.
This is a sample that favours compounds with a hit; in the whole collection about 1.6% have one here.
LYPLA1 inh – counter-screen for PME1 inhibitors: inhibitors of human LYPLA1; recombinant LYPLA1, FP-Rh probe fluorescence polarization; inhibition, % at 5.9 µM; actives 0.16% (n = 320,000);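 active means inhibition above the mean of all tested compounds plus 3 SD, set per campaign, cut at about 14% in these data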;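 further: inhibitors block serine hydrolase probe labeling of LYPLA1 so polarization falls; 0% = enzyme with DMSO and 100% = wells lacking LYPLA1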
Target sequence (O75608 whole entry, looked up): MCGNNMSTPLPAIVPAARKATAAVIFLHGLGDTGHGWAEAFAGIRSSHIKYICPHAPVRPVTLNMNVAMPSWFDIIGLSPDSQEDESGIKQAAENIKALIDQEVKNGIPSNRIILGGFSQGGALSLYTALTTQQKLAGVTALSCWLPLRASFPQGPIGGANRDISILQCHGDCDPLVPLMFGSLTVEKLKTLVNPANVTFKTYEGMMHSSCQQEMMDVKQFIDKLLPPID
MEX-5 binding – C. elegans MEX-5 TCR-2 RNA binding activity; Q9XUB2; MEX-5/FITC-TCR2 RNA binding, fluorescence polarization; stronger effect = lower value; activity score (negative = inhibition of binding), % at 10 µM; actives 0.38% (n = 300,000);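 active means inhibition past about -25% in most replicates, and total fluorescence under double the plate's negative control median, limit read from the data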;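 further: 0% = DMSO and -100% = 5 µM competing unlabeled TCR2 RNA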
PME-1 inh – PME-1 (human) inhibition; inhibition, % at 5.9 µM; actives 0.53% (n = 320,000); recombinant PME-1, FP-Rh probe fluorescence polarization; Q9Y570;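 active means inhibition above the campaign mean of all compounds plus 3 SD, cut at about 26% in these data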;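 further: competitive labeling of PME-1 active site by serine hydrolase directed probe; 0% = PME-1 with DMSO and 100% = wells lacking PME-1 enzyme; inhibitors block probe labeling so polarization falls and inhibition rises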
Fam108B inh – blocks mouse Fam108B hydrolase in RBBP9 counter-screen; recombinant Fam108B, FP-Rh probe fluorescence polarization; inhibition, % at 9.51 µM; actives 0.33% (n = 300,000); AID 1947;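 active means inhibition above the screen mean inhibition plus 3 SD, computed separately per campaign, cut at about 18% in these data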;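 further: inhibitors lower polarization as less probe binds the enzyme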
LYPLA2 counter – counter-screen for PME1 inhibitors: inhibitors of human LYPLA2; O95372; actives 0.38% (n = 320,000); AID 2177; recombinant LYPLA2, FP-Rh probe fluorescence polarization; inhibition, % at 5.9 µM;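 active means inhibition above the screen-wide mean plus 3 SD, limit set per campaign, cut at about 26% in these data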;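 further: 0% = LYPLA2 with DMSO and 100% = wells lacking LYPLA2 enzyme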
Target sequence (O95372 whole entry, looked up): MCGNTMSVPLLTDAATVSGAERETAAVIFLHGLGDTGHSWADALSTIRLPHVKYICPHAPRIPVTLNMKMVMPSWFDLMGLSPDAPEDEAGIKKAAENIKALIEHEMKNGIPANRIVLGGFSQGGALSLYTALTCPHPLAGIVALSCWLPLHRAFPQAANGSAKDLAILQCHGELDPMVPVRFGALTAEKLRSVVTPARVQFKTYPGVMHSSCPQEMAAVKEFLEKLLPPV
PREPL inh – inhibitors of human prolyl oligopeptidase-like enzyme PREPL | Q4J6C6 | recombinant PREPL, fluorescence polarization activity-based probe | inhibition, % at 5.96 µM | actives 0.68% (n = 320,000);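 further: 0% = enzyme with DMSO and 100% = wells lacking enzyme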
PREPL inh cf – human PREPL inhibition, confirmation | actives 67% (n = 2,000) | shares compounds with PREPL inh | recombinant PREPL, fluorescence polarization activity probe | inhibition, % at 5.96 µM;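 further: 0% = protein with DMSO and 100% = wells lacking protein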
Active calls of the source: *; ? = inconclusive; · = not tested or not shown. Unless noted, no stated cut-off is given here; in the data, active means inhibition above about 43%; inactive means the rest.

SMILES | LYPLA1 inh | MEX-5 binding | PME-1 inh | Fam108B inh | LYPLA2 counter | PREPL inh | PREPL inh cf
COc1ccc(N/C=C2\CCc3ccccc3C2=O)cc1 | 1.5 | 0.0 | 21.2 | 3.0 | 2.9 | 23.2 | ·
CCN1CCc2nc3sc(C(=O)N4CCc5ccccc5C4)c(N)c3cc2C1 | 0.0 | 0.0 | 7.1 | -1.5 | 7.1 | 64.5* | 48.0*
Clc1cccc(-c2ccc(C3Nc4cccc5cccc(c45)N3)o2)c1 | · | · | · | · | · | 49.0* | 60.9*
CCCCN1C(=N)N([C@@H](CCC)CN2CCC[C@H]2CN2C(N)=NC[C@@H]2Cc2ccccc2)C[C@H]1[C@H](C)CC | · | · | · | · | · | 44.7* | 47.4*
CCN(C[C@H]1N[C@@](C)(C(=O)OC)[C@H]2C(=O)N(Cc3ccccc3)C(=O)[C@@H]12)C(=O)Nc1ccc(F)cc1 | · | · | · | · | · | 9.2 | ·
Cn1cccc1Cc1nnc(SCC(=O)N2CCN(c3ccccc3)CC2)n1-c1ccc(F)cc1 | -3.0 | · | -0.8 | 2.8 | 0.3 | 49.4* | 36.6
O=C(c1cnn2c(C(F)F)cc(-c3ccccc3)nc12)N1CCOCC1 | -1.8 | -0.7 | 5.6 | -0.1 | 0.1 | 60.8* | 4.2
O=C(C1=C[C@@H](c2ccc3c(c2)OCO3)C[C@@H](OCCCCO)O1)N1CCN(Cc2ccc3c(c2)OCO3)CC1 | 0.8 | 0.7 | 2.6 | 5.0 | 8.2 | 49.7* | 48.9*
CC(=O)c1sc(Nc2nc3cc4c(cc3s2)OCO4)nc1C | · | -0.9 | · | · | · | · | ·
CCOC(=O)c1ccc(NC(=O)CSc2nc3sc(C(=O)O)c(C)c3c(=O)[nH]2)cc1 | -4.7 | -1.9 | 0.6 | -0.5 | 3.5 | -7.2 | ·
Cc1cccn2c(=O)c3cc(C(=O)NCCc4ccccc4)c(=N)n(CCCn4ccnc4)c3nc12 | -2.9 | -5.1 | 12.2 | -0.5 | -1.2 | 66.3* | 57.6*
Cc1c(CCOC(=O)c2cc([N+](=O)[O-])cc([N+](=O)[O-])c2)sc[n+]1CC(=O)c1ccc(Br)cc1 | 1.9 | -0.3 | 6.4 | 2.6 | 11.4 | 53.6* | 70.5*
COc1ccc(NC(=O)CCCNC(=O)Cn2cnc3sc4c(c3c2=O)CCCC4)c(OC)c1 | -1.9 | -1.8 | -2.8 | 1.3 | -2.1 | 4.0 | ·
CC[C@@H](C)[C@@H]1CN([C@@H](C)CN2CCC[C@H]2CN2C(N)=NC[C@@H]2Cc2ccccc2)C(=N)N1CCc1ccc(Cl)c(Cl)c1 | · | · | · | · | · | 52.1* | 41.5
CCOC(=O)c1c(C)n(CCOc2ccccc2)c2ccc(O)cc12 | 1.0 | 0.9 | -4.7 | 1.4 | 1.7 | -5.0 | ·
CC(=O)N1CCN(c2ccc(OC[C@H]3CO[C@](Cn4ccnc4)(c4ccc(Cl)cc4Cl)O3)cc2)CC1 | -1.7 | -1.7 | -5.2 | 2.2 | 8.4 | 60.8* | 64.1*
CCc1ccc(Nc2n[n+](-c3ccccc3)c(-c3ccc(N(CC)CC)cc3)s2)cc1 | 2.8 | 9.1 | -7.4 | 2.8 | 0.4 | 63.9* | 67.7*
O=C1OC[C@@H]2CCCN2C(=O)[C@H](CC(=O)N(CCO)Cc2ccccc2)C/C=C\C[C@H]1Cc1ccc(F)cc1 | · | · | · | · | · | 50.6* | 39.3
CC(=O)Nc1cc(OC(=O)c2ccco2)cc(OC(=O)c2ccco2)c1 | -2.6 | 1.5 | 0.4 | -3.0 | -0.3 | 49.6* | 37.2
O=C(O)c1ccc(-c2cccc(Cl)c2)o1 | -0.2 | 0.3 | 3.2 | 1.0 | 0.9 | -4.1 | ·
CC(Sc1ccccc1)C(=O)Nc1ccc(N2CCOCC2)cc1 (stereo not drawn) | -4.0 | 2.0 | 2.5 | 1.2 | -1.9 | 37.0 | ·
O=C(C1=C[C@@H](c2ccccc2)C[C@@H](OCCCCO)O1)N1CCN(Cc2ccc3c(c2)OCO3)CC1 | 5.0 | -1.0 | 8.9 | -0.9 | 2.2 | 57.4* | 42.8
CCOC(=O)/C(C#N)=C\c1ccc(N2CCN(C/C=C/c3ccccc3)CC2)cc1 | 6.1 | ? | -18.0 | -13.1 | 18.9 | 51.1* | 45.9*
Cc1ccc(-n2ncc3c(NNC(=O)Cc4ccccc4)ncnc32)cc1 | 0.4 | -1.7 | -8.7 | 0.1 | -0.2 | 0.2 | ·
CSc1ccc(C2NC(=O)CCC2[N+](=O)[O-])cc1 (stereo not drawn) | · | 2.9 | · | · | · | · | ·
O=C(c1cccnc1)N1CCN(Cc2ccc3ccccc3c2)CC1 | -1.6 | 0.8 | -6.8 | -2.7 | 5.6 | 45.2* | 36.3
COc1cccc(/C=N/n2c(N)c(S(=O)(=O)c3cccs3)c3nc4ccccc4nc32)c1OC | 2.2 | 2.3 | -7.5 | -9.5 | 4.8 | -6.1 | ·
COc1ccccc1N1C(=O)c2ccc(C(=O)Nc3ccccc3O)cc2C1=O | -6.2 | 1.8 | -6.1 | -3.6 | -3.7 | 4.3 | ·
O=C(CP(=O)(c1ccccc1)c1ccccc1)Nc1nc2ccccc2s1 | -0.8 | -1.2 | 5.9 | -2.1 | 6.3 | 50.0* | 41.2
